Experimental findings from ChEMBL document CHEMBL5606460, “ASAP - DENV-2 NS2B-NS3 protease fluorescence single point” (2024) are described below.

The target of this assay is Genome polyprotein (dengue virus type 2) (UniProt P29990).
Setting [1] is: Thailand/16681/1984, Concentration 25.0 uM, Number of replicates 1.0.

The structures appear in SMILES notation. The campaign covered roughly 2,000 compounds. About 110 (5.5%) showed an effect of 50% or more. Shown is part of a subset that was picked to be rich in strong results.

Consider `CCc1nc(CNC(=O)[C@]2(c3ccc(F)cc3)CCCNC2)n[nH]1`, for which the inhibition by setting is: (Thailand/16681/1984, Concentration 49.5 uM, Number of replicates 2.0, Standard deviation 0.49799700461423274 %) -1.23%; (Thailand/16681/1984, Concentration 99.01 uM, Number of replicates 2.0, Standard deviation 0.6482125452450617 %) -1.25%; (Thailand/16681/1984, Concentration 198.0 uM, Number of replicates 2.0, Standard deviation 1.0139545093997464 %) -1.41%. `O=Cc1ccc(N2CCC(C(=O)NCc3ccccc3Br)CC2)cc1`: the inhibition under setting [1] was 12.3%.

Take `O=Cc1ccc(N2CCC(C(=O)NCc3ccc4ccccc4n3)CC2)cc1`: under setting [1], the inhibition is 12.8%. In the case of `Cc1nc(C2CCN(Cc3c[nH]c4ccccc34)CC2)sc1C(=O)O`, the inhibition reads like this: (Thailand/16681/1984, Concentration 49.5 uM, Number of replicates 2.0, Standard deviation 2.532196482700825 %) -7.37%; (Thailand/16681/1984, Concentration 99.01 uM, Number of replicates 2.0, Standard deviation 0.1962596660766768 %) -5.26%; (Thailand/16681/1984, Concentration 198.0 uM, Number of replicates 2.0, Standard deviation 1.7247831523377455 %) -1.52%. In the case of `COC(=O)c1cncc(C(=O)Nc2ccncc2C)c1`, the inhibition was 2.4% (Thailand/16681/1984, Concentration 49.5 uM, Number of replicates 2.0, Standard deviation 6.3209660189886 %); -1.8% (Thailand/16681/1984, Concentration 99.01 uM, Number of replicates 2.0, Standard deviation 0.9582277355643998 %); -2.38% (Thailand/16681/1984, Concentration 198.0 uM, Number of replicates 2.0, Standard deviation 0.7051109593221626 %).

For `Cc1cc(S(=O)(=O)NCCNC(=O)c2ccc(O)c(NC(=O)c3ccncc3F)c2C)c(C)s1`, the inhibition is -1.95% (Thailand/16681/1984, Concentration 49.5 uM, Number of replicates 2.0, Standard deviation 0.0696651159595359 %); -1.5% (Thailand/16681/1984, Concentration 99.01 uM, Number of replicates 2.0, Standard deviation 0.12517951182523615 %); 0.045% (Thailand/16681/1984, Concentration 198.0 uM, Number of replicates 2.0, Standard deviation 0.5034395957498385 %). Turning to `COc1ccc(CN(C)C(=O)C2CCN(c3ccc(C=O)cc3)CC2)c(OC)c1`, under setting [1], the inhibition was found to be 14%. Still for that read-out and setting: next, `NC(=O)c1c(NC(=O)C2CCN(c3ccc(C=O)cc3)CC2)sc2c1CCCC2`: 38.6%. Regarding `CCn1cc(S(=O)(=O)Nc2ccc(Cl)cc2C(=O)NC)cn1`, the inhibition (Thailand/16681/1984, Concentration 49.5 uM, Number of replicates 2.0, Standard deviation 0.5029835247021022 %) was -6.21%. Take `C[C@@H](c1ccccc1)N(C(=O)C1CCN(c2ccc(C=O)cc2)CC1)[C@@H](C)c1ccccc1`: under setting [1], the inhibition is 15.2%.

Take `CC1(C)Cc2sc(NC(=O)Cc3ccc(S(N)(=O)=O)cc3)c(C#N)c2CN1CC1CCCCC1`: the inhibition is 8.25% (Thailand/16681/1984, Concentration 49.5 uM, Number of replicates 2.0, Standard deviation 0.009484052439315419 %); 14.5% (Thailand/16681/1984, Concentration 99.01 uM, Number of replicates 2.0, Standard deviation 0.7150155530159198 %); 23.9% (Thailand/16681/1984, Concentration 198.0 uM, Number of replicates 2.0, Standard deviation 0.2762742778628508 %).

As for `Cc1cc(CO)c2cccc(Cc3ccccc3C(=O)NCc3ccc(C(N)=O)cc3)c2n1`, the inhibition is, setting by setting: (Thailand/16681/1984, Concentration 49.95 uM, Number of replicates 2.0, Standard deviation 0.2888981019288338 %) 2.07%; (Thailand/16681/1984, Concentration 99.9 uM, Number of replicates 2.0, Standard deviation 0.18972386998439544 %) 5.84%. With `Cc1cc(CO)c2cccc(CC(=O)NCc3sccc3C)c2n1`, the inhibition (Thailand/16681/1984, Concentration 49.95 uM, Number of replicates 2.0, Standard deviation 0.3413314788746907 %) was found to be 44% and the inhibition (Thailand/16681/1984, Concentration 99.9 uM, Number of replicates 2.0, Standard deviation 0.321257440691134 %) was 63.7%. `Cc1cc(CO)c2cccc(Cc3ccccc3C(=O)NCc3sccc3C)c2n1`: the inhibition was determined as 1.17% (Thailand/16681/1984, Concentration 49.95 uM, Number of replicates 2.0, Standard deviation 0.661878407993628 %) and 7.83% (Thailand/16681/1984, Concentration 99.9 uM, Number of replicates 2.0, Standard deviation 2.367239112425795 %). `Cc1cc(N)cc(CNC(=O)c2ccccc2Cc2cccc3c(CO)cc(C)nc23)c1`: the inhibition is 47.1% (Thailand/16681/1984, Concentration 49.95 uM, Number of replicates 2.0, Standard deviation 1.0161746789387547 %) and 74.7% (Thailand/16681/1984, Concentration 99.9 uM, Number of replicates 2.0, Standard deviation 1.7549489162224476 %). On to `Cc1cc(CO)c2cccc(Cc3cccc(C(=O)NCc4sccc4C)c3)c2n1`, for which the inhibition is, setting by setting: (Thailand/16681/1984, Concentration 49.95 uM, Number of replicates 2.0, Standard deviation 0.7466793423372446 %) 1.25%; (Thailand/16681/1984, Concentration 99.9 uM, Number of replicates 2.0, Standard deviation 0.16169689007422708 %) 23.8%.

As for `Cc1cc(CO)c2cccc(Cc3ccccc3C(=O)NCc3ccc(S(N)(=O)=O)cc3)c2n1`, the inhibition came to 4.94% (Thailand/16681/1984, Concentration 49.95 uM, Number of replicates 2.0, Standard deviation 1.5695359944911405 %) and 9.8% (Thailand/16681/1984, Concentration 99.9 uM, Number of replicates 2.0, Standard deviation 2.135114838489864 %). With `CC(C)NC(=O)CN1CCN(C(=O)C2CCN(c3ccc(C=O)cc3)CC2)CC1`, the inhibition under setting [1] amounted to 11.2%. Take `Cc1cn2nnc(C(=O)N3CCC[C@H](c4nc(=O)[nH][nH]4)C3)c2c(=O)[nH]1`: the inhibition is, setting by setting: (Thailand/16681/1984, Concentration 49.5 uM, Number of replicates 2.0, Standard deviation 1.1306810071407891 %) -1.83%; (Thailand/16681/1984, Concentration 99.01 uM, Number of replicates 2.0, Standard deviation 1.1436614778388714 %) -1.38%; (Thailand/16681/1984, Concentration 198.0 uM, Number of replicates 2.0, Standard deviation 0.31245549284811885 %) -1.83%.

As to `Cc1cc(CO)c2cccc(Cc3cccc(C(=O)N[C@H]4C[C@@H](O)C4)c3)c2n1`, the inhibition is, setting by setting: (Thailand/16681/1984, Concentration 49.95 uM, Number of replicates 2.0, Standard deviation 0.3715430142368757 %) 6.97%; (Thailand/16681/1984, Concentration 99.9 uM, Number of replicates 2.0, Standard deviation 0.8666943057865014 %) 29.2%. As to `Cc1cc(CO)c2cccc(C[C@H](NC(=O)c3cc(C(F)F)nn3C)C(=O)O)c2n1`, the inhibition by setting is: (Thailand/16681/1984, Concentration 49.95 uM, Number of replicates 2.0, Standard deviation 1.4383595761786832 %) 1.98%; (Thailand/16681/1984, Concentration 99.9 uM, Number of replicates 2.0, Standard deviation 0.48778570830386186 %) 5.89%. In the case of `Cc1nc(N)c2cccc(Cl)c2n1`, the inhibition by setting is: (Thailand/16681/1984, Concentration 49.95 uM, Number of replicates 2.0, Standard deviation 5.075529174302592 %) -8.29%; (Thailand/16681/1984, Concentration 99.9 uM, Number of replicates 2.0, Standard deviation 2.1313934403537464 %) -8.87%. `COc1ccccc1N1CCN(C(=O)C2CCN(c3ccc(C=O)cc3)CC2)CC1`: under setting [1], the inhibition is 12.1%. Regarding `O=C(Nc1cccc2cccnc12)C1CCNCC1`, the inhibition by setting is: (Thailand/16681/1984, Concentration 49.95 uM, Number of replicates 2.0, Standard deviation 0.4211783883506398 %) -0.871%; (Thailand/16681/1984, Concentration 99.9 uM, Number of replicates 2.0, Standard deviation 1.2273405052219766 %) 51.5%.

With `N[C@@H]1CCCC[C@H]1C(=O)Nc1cccc2cccnc12`, the inhibition was -8.7% (Thailand/16681/1984, Concentration 49.95 uM, Number of replicates 2.0, Standard deviation 3.2838754106489776 %) and -7.2% (Thailand/16681/1984, Concentration 99.9 uM, Number of replicates 2.0, Standard deviation 3.148144351005342 %).
